Source: PubChem BioAssay AID720488 (Milwaukee Institute for Drug Discovery, 2013)
Among all 16,000 compounds or so, about 960 (6%) were called active. The sample as a whole holds a higher share of actives than the screen did. Unmarked numbers belong to inactive results.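 Rule for the calls: active = compound fluorescence over control fluorescence at most 0.8, a quencher, or at least a set upper limit, an enhancer; inactive = ratio between 0.8 and the set upper limit.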

experiment: Cy5 fluorescence quenchers or enhancers, artefact control for HCV NS3 helicase inhibitor project, biochemical, ChemBridge library, Cy5 readout (AID 720488); conditions: Cy5-dT15 DNA with NS3h, at 100 µM, actives lie on both sides, signal over control mean, under 1 quenches

For COc1cc(C(=O)N2CCC(Cc3ccccc3)CC2)c([N+](=O)[O-])cc1OC, the fluorescence interference ratio was 0.65 (active).
For C=CC[n+]1c(-c2ccc(OC)cc2)csc1Nc1cccc(C)c1C, the fluorescence interference ratio was 1.2 (active).
With O=C1/C(=C\c2cccc(Br)c2)SC(=S)N1c1cccc(C(F)(F)F)c1 the fluorescence interference ratio was 0.626 (active).
With COc1ccc(Br)cc1/C=C1/SC(=S)N(c2cccc(C(F)(F)F)c2)C1=O the fluorescence interference ratio was 0.773 (active).
For Cc1cccc(CN2CCN(S(C)(=O)=O)CC2)c1, the fluorescence interference ratio was 0.788 (active).
In the case of COc1cc(C=C2C(=O)NC(=O)NC2=O)ccc1OCCOc1ccc([N+](=O)[O-])cc1, the fluorescence interference ratio is reported as 0.699 (active).
In the case of CS(=O)(=O)N1CCN(C(=O)Cc2ccccc2)CC1, the fluorescence interference ratio is reported as 0.765 (active).
With CSc1ccccc1NC(=O)CSc1nc2ccccc2o1 the fluorescence interference ratio was 0.737 (active).
For CCCOc1ccc(C(=O)Nc2ccc(N(CC)CC)cc2)cc1, the fluorescence interference ratio was 1.28 (active).
In the case of CCN(CC)c1ccc(/C=C2\C(=O)NC(=O)N(c3ccc(OC)cc3)C2=O)c(OC)c1, the fluorescence interference ratio is reported as 1.26 (active).

First: COc1ccccc1CN1CCN(C(=O)c2ccc([N+](=O)[O-])cc2)CC1
Second: CCC(=O)Nc1ccccc1C(=O)N1CCN(Cc2ccccc2)CC1
The fluorescence interference ratio of the first is higher: 1.03 for the first, 0.994 for the second.

Compared with COc1ccc(OC)c(S(=O)(=O)N2CCC(Cc3ccccc3)CC2)c1, O=S(=O)(c1ccc(Br)c2ccccc12)N1CCOCC1 is lower in fluorescence interference ratio: 0.968 for the first, 0.956 for the second.

First: CCOc1ccc(C(=O)Nc2cc3nn(-c4ccc(C)cc4)nc3cc2C)cc1[N+](=O)[O-]
Second: Cc1ccc(C(=O)Nc2ccc(Cl)cn2)cc1[N+](=O)[O-]
The fluorescence interference ratio of the first is higher: 1.04 for the first, 1.02 for the second.

First: CN1C(=O)/C(=C\c2ccccc2OCCOc2ccc(Br)cc2)SC1=S
Second: C=CCc1ccccc1OCCn1cc(/C=C2/SC(=S)N(CC)C2=O)c2ccccc21
The fluorescence interference ratio of the first is higher: 1.14 for the first, 1.05 for the second.

Compared with Cc1cccc(NC(=O)COc2ccc3ccccc3c2)c1C, Cc1ccc(C(=O)Nc2cccc(-c3nc4ccccc4o3)c2C)cc1 is lower in fluorescence interference ratio: 1.12 for the first, 0.985 for the second.

First: CCC(=O)CC(O)(c1ccccc1)C(F)(F)F (stereo not given)
Second: O=C1/C(=C\c2cccc(C(F)(F)F)c2)SC(=S)N1c1ccccc1
The fluorescence interference ratio of the first is lower: 0.957 for the first, 1.08 for the second.

Compared with Cc1cccc(OCC(=O)Nc2ccc(Cl)c(C(F)(F)F)c2)c1, O=C(CSc1ccc(Cl)cc1Cl)Nc1cccc([N+](=O)[O-])c1 is lower in fluorescence interference ratio: 1.07 for the first, 0.897 for the second.

First: COc1ccccc1/C=C1\SC(=S)N(CC(C)C)C1=O
Second: COc1cc(/C=C2/SC(=S)N(c3c(C)n(C)n(-c4ccccc4)c3=O)C2=O)c([N+](=O)[O-])cc1OC
The fluorescence interference ratio of the first is lower: 0.946 for the first, 0.991 for the second.

Compared with O=Cc1ccc(/C=C2/SC(=S)N(c3cccc(Cl)c3)C2=O)cc1, COc1ccc(/C=C2\C(=O)NC(=S)N(c3ccc(Br)cc3)C2=O)cc1 is lower in fluorescence interference ratio: 1.1 for the first, 1.05 for the second.

First: O=C(CN(c1ccc(Br)cc1)S(=O)(=O)c1ccccc1)NCC1CCCO1 (stereo not given)
Second: O=C(c1ccc(S(=O)(=O)N2CCOCC2)cc1)N1CCN(c2ccccc2)CC1
The fluorescence interference ratio of the first is higher: 1.03 for the first, 0.907 for the second.

First: Cc1ccc(NCC(O)COc2ccc(OCC(O)CNc3ccc(C)cc3C)cc2)c(C)c1 (stereo not given)
Second: COc1cc(/C=C2/SC(=S)NC2=O)ccc1OCCOCCOc1ccc(C)cc1
The fluorescence interference ratio of the first is higher: 1.06 for the first, 0.925 for the second.

Compared with COC(=O)C1=C(C)N=c2s/c(=C/c3ccccc3OC(C)=O)c(=O)n2C1c1ccc(OC(C)=O)cc1 (stereo not given), COc1ccccc1OCC(=O)Nc1nc(-c2cccs2)c(NC(=O)c2ccccc2)s1 is higher in fluorescence interference ratio: 0.949 for the first, 0.958 for the second.

Compared with O=C(/C=C/c1cc2c(cc1Br)OCO2)c1ccc(Cl)cc1, O=C(CSc1nc2ccccc2o1)Nc1ccc2c(c1)OCO2 is lower in fluorescence interference ratio: 1.06 for the first, 0.937 for the second.

Compared with COc1cc(CN2CCN(Cc3cccc(F)c3)CC2)cc(OC)c1OC, Cc1ccc(S(=O)(=O)N2CCN(Cc3ccc(F)cc3)CC2)cc1 is lower in fluorescence interference ratio: 1.09 for the first, 0.977 for the second.

Compared with COc1cc(NC(=O)c2ccc(Br)cc2)cc([N+](=O)[O-])c1, CCOc1ccc(C(=O)Nc2ccncc2)cc1 is higher in fluorescence interference ratio: 0.953 for the first, 0.969 for the second.

Going from COc1cc(/C=C2/C(=O)NC(=O)N(c3ccc(C)cc3)C2=O)ccc1OCCOc1ccc([N+](=O)[O-])cc1 to COc1ccc(OC)c(N2C(=O)NC(=O)C(=Cc3ccc(C)o3)C2=O)c1, the fluorescence interference ratio rises from 0.823 to 1.1.

Going from COC(=O)C1=C(C)NC2=C(C(=O)c3ccccc32)C1c1cc2c(cc1Br)OCO2 (stereo not given) to CCOc1cccc2c1NC(C)(C)c1sn(-c3ccccc3)c(=S)c1-2, the fluorescence interference ratio falls from 1.02 to 0.947.

First: CS(=O)(=O)N(CC(=O)N1CCOCC1)c1ccccc1Cl
Second: CC1=C(C(=O)OC(C)C)C(c2ccc(Cl)c(Cl)c2)N2C(=O)CCSC2=N1 (stereo not given)
The fluorescence interference ratio of the first is higher: 0.989 for the first, 0.92 for the second.

Compared with O=C(NCC1OCCc2ccccc21)C(c1ccccc1)c1ccccc1 (stereo not given), O=c1oc2cc(OC/C=C/c3ccccc3)ccc2c2ccccc12 is higher in fluorescence interference ratio: 1.08 for the first, 1.11 for the second.

First: CCCOc1ccc(C(=O)Nc2ccc(-c3nc4ccccc4o3)c(O)c2)cc1
Second: O=C(O)CC1S/C(=N\N=C/c2ccccc2O)N(c2ccc(O)cc2)C1=O (stereo not given)
The fluorescence interference ratio of the first is lower: 1.03 for the first, 1.05 for the second.

First: CC(C)CC(=O)Nc1cc(C(=O)O)cc(C(=O)O)c1
Second: O=C(CN1C(=O)c2ccc([N+](=O)[O-])cc2C1=O)Nc1cc(Cl)ccc1C(=O)O
The fluorescence interference ratio of the first is higher: 1.05 for the first, 0.984 for the second.

First: O=C1NC(=O)C(=Cc2cc([N+](=O)[O-])cc(Br)c2O)C(=O)N1
Second: CC(=O)OC(OC(C)=O)c1ccc([N+](=O)[O-])s1
The fluorescence interference ratio of the first is higher: 0.895 for the first, 0.829 for the second.

With CCC(=O)NC(N)=Nc1nc(C)c2cc(C)cc(C)c2n1 the fluorescence interference ratio was 1.11.
